The results in this text go back to PubChem BioAssay (EPA / NIEHS).

The source made the active and inactive calls. Rule for the calls: active = hit-call score of the fitted dose curve at least 0.9, where 1 is the maximum; inactive = score below 0.9.

This test in a line: ATG_M_06_CIS: Attagene CIS-FACTORIAL HepG2 Assay for M06 Transcription Factor (Internal Marker) (AID 2282950). The following applies: HepG2 Attagene CIS-FACTORIAL M06 internal marker reporter; actives raise or lower the signal. The protocol:
ATG_CIS is a cell-based, multiplexed-readout assay that uses HepG2, a human liver cell line, with measurements taken at 24 hours after chemical dosing in a 24-well plate.ATG_M_06_CIS is one of 52 assay component(s) measured or calculated from the ATG_CIS assay. It is designed to make measurements of mRNA induction, a form of inducible reporter, as detected with fluorescence intensity signals by Reverse transcription polymerase chain reaction (RT-PCR) and Capillary electrophoresis technology.Data from the assay component ATG_M_06_CIS was analyzed into 1 assay endpoint. This assay endpoint, ATG_M_06_CIS, was analyzed with bidirectional fitting relative to DMSO as the negative control and baseline of activity. Using a type of inducible reporter, measures of mRNA for gain or loss-of-signal activity can be used to understand the background control at the transcription factor-level as they relate to the gene . Furthermore, this assay endpoint can be referred to as a secondary readout, because this assay has produced multiple assay endpoints where this one serves a background control function. To generalize the intended target to other relatable targets, this assay endpoint is annotated to the background measurement intended target family, where the subfamily is internal marker.
Human liver HepG2 cells are transiently transfected with multiple reporter transcription units (MRTUs) in 6-well plates using FuGene 6 reagent (Roche; 3 ml FuGene/1 mg DNA). The MRTU constructs are regulated by a cis-regulating element (promoter). […] A major difference between the CIS and TRANS system is that in CIS activities of endogenous TFs are measured, whereas the TRANS assay evaluates changes in activities of exogenous, chimeric NR-Gal4 proteins. […] At the end of 24 hour incubation, total RNA was isolated using TriZol reagent (Invitrogen). The isolated RNA is then reverse-transcribed using oligo(dT) primer and Mo-MLV reverse transcriptase (Invitrogen) with DNAse I (Ambion) treatment for 30 min. The one-tenth of the produced cDNA was amplified by PCR using Taq DNA polymerase (Invitrogen) and two reporter sequence-specific primers. The PCR products were fluorescently labeled by primer extension with 6-arboxyfluorescein (6-FAM) 5'-labeled reporter sequence-specific primer (2 min at 95 C, 20 s at 68 C and 10 min at 72 C) and these products were digested with 5U of HpaI (New England Biolabs) for 2h at 37 C. The fragments were purified using Qiaquick PCR columns (Qiagen), analyzed on an ABI 3130xL genetic analyzer (Applied Biosystems) with peak positions identified by using a set of X-rhodamine (ROX)-labeled MapMarker1000 molecular weight standards (BioVentures). The raw capillary electrophoresis data was processed using Attagraph software (Attagene).
Regarding `Nc1nc(Cl)nc2c1ncn2[C@H]1C[C@H](O)[C@@H](CO)O1`, the outcome was inactive.
Under `COC(=O)CCC(=O)OC` stands “inactive”; under `COc1ccc(OC(F)(F)F)cc1CN[C@H]1CCCN[C@H]1c1ccccc1`, “inactive”.
For the compound `O=C1OC(c2ccc(O)cc2)(c2ccc(O)cc2)c2ccccc21`, the compound was called inactive.
For the compound `CCC(C)N(C)C(=O)c1cc2ccccc2c(-c2ccccc2Cl)n1` (stereo not given), the outcome was inactive.
Under `CCCC(=O)O` stands “inactive”; under `Cc1cc(Cc2ccc(N)c(C)c2)ccc1N`, “inactive”.
Then `CC(C)(C)c1ccccc1`, with “inactive”.
Under `Cc1ccc(C(C)(C)C)c(O)c1` stands “inactive”; under `O=C1O[C@H]([C@H](O)CO)C(O)=C1O`, “inactive”; under `C/C=C/C=C/C(=O)O`, “inactive”.
On to `O=C(O)CN(CC(=O)O)CC(=O)O`, for which the outcome was inactive.
In the case of `COC(=O)CCCC(=O)OC`, the compound was called inactive.
Under `CCCC[C@H]1CN(CC2CCOCC2)C(=O)OC12CCN(C1(C)CCN(C(=O)c3c(C)ncnc3C)CC1)CC2` stands “inactive”.
Under `N[C@@H](Cc1c[nH]c2ccccc12)C(=O)O` stands “inactive”; under `COc1ccc(C(=O)Nc2nc3ccccc3c(NCc3ccccc3)c2C#N)cc1`, “inactive”.
`CC(=O)CC(c1ccccc1)c1c(O)c2ccccc2oc1=O` (stereo not given): the compound was classed as inactive.
Under `CCCCC(CC)COC(=O)CCCCCCCC(=O)OCC(CC)CCCC` (stereo not given) stands “inactive”; under `NC=O`, “inactive”; under `CC(N)=O`, “inactive”.
Then `CC(C)(O)c1ccc(CNC(=O)c2cccnc2Oc2ccc(F)cc2)cc1`, with “inactive”.
On to `C#CC(O)C(CC)CCCC` (stereo not given), for which the compound was classed as inactive.
On to `CC(C)OC(=O)C(C)(C)Oc1ccc(C(=O)c2ccc(Cl)cc2)cc1`, for which the call was inactive.
Regarding `Cn1cnc2c1c(=O)[nH]c(=O)n2C`, the compound was called inactive.
In the case of `Nc1nc(=S)c2[nH]cnc2[nH]1`, the compound was called inactive.
Then `O=C1NC(=O)C(c2ccccc2)(c2ccccc2)N1`, with “inactive”; and `CC(C)c1cccc(C(C)C)c1NC(=O)NS(=O)(=O)c1cc(C(C)(C)O)co1`, with “inactive”; and `Oc1ccccc1O`, with “inactive”.
Then `O=[Si]=O`, with “inactive”.
With `NCCOCCOCCN`, the outcome was inactive.
Then `CCCCC(CC)COP(=O)(OCC(CC)CCCC)OCC(CC)CCCC` (stereo not given), with “inactive”; and `O=C(O)c1[nH]n(-c2ccc(S(=O)(=O)O)cc2)c(=O)c1N=Nc1ccc(S(=O)(=O)O)cc1`, with “inactive”.
`CCCCCCCCCC[N+](C)(C)[O-]`: the compound was called inactive.
Take `C=CCCCCCCCCCCCC`: the result was inactive.
Under `COC(=O)[C@H]1[C@H]2C[C@@H]3c4[nH]c5cc(OC)ccc5c4CCN3C[C@H]2C[C@@H](OC(=O)c2cc(OC)c(OC)c(OC)c2)[C@@H]1OC` stands “inactive”; under `Cc1cn([C@H]2C=C[C@@H](CO)O2)c(=O)[nH]c1=O`, “inactive”; under `CO[C@@H]1COCC[C@@H]1N[C@@H]1CC[C@@](C(=O)N2CCc3ncc(C(F)(F)F)cc3C2)(C(C)C)C1`, “inactive”.
Regarding `NC1CCCCC1`, the result was inactive.
As for `CC1=C(C)S(=O)(=O)CCS1(=O)=O`, the call was inactive.
For the compound `O=C1c2c(O)cccc2Cc2cccc(O)c21`, the compound was called inactive.
